Compound activity as filed in PubChem BioAssay.
In the library only some 11% were active in any assay of this set; here they are far more common.
NS1 function inh: qHTS Assay for Inhibitors of Influenza NS1 Protein Function. Potency, µM (highest dose often 46.1 µM), inactives show at the highest dose activity, positive = more growth. actives 0.4% (n = 270,000); calls by dose curve; note: actives are rising curves; nearly all actives have a fitted effect of over 50% in size
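A cell-based growth assay was used: compounds that relieve NS1-induced slow growth of budding yeast raise OD600. Assay medium was yeast nitrogen base with ammonium sulphate and -URA supplement, pH 6.0, with 2% galactose.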
AMA1 RON2 block: qHTS for Inhibitors of AMA1-RON; Towards Development of Antimalarial Drug Lead: Primary Screen; Potency, µM (highest dose often 58.2 µM), for the others: at the highest dose activity change, negative = inhibition, actives largely listed as inhibitors; AlphaScreen AMA1-biotinylated RON2 peptide binding; AID 720542, 2013; actives 0.2% (n = 360,000); Plasmodium falciparum AMA1 (3D7) - RON2 peptide interaction;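 note: 0% = vehicle wells and -100% = peptide control; nearly all actives have a fitted effect of over 45% in size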
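AMA1 (3D7) with his tag at 25 nM final met compounds first, then biotinylated RON2 peptide at 25 nM; detection used donor plus acceptor beads, 10 µg/mL apiece, read by AlphaScreen after 30 min at room temperature.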
Pf growth 48h: Primary qHTS for delayed death inhibitors of the malarial parasite plastid, 48 hour incubation; P. falciparum luciferase growth in erythrocytes, 48 h; Potency, µM (doses to about 28.7 µM), inactives show at the highest dose activity change, negative = inhibition, most hits filed as inhibitors; actives 5.9% (n = 310,000); AID 504832, 2011; note: % is set by controls: 0 for no effect and ±100 for the full control effect
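Here the parasites carry a stable luciferase gene and grow inside erythrocytes in Albumax-based RPMI medium with compound for one erythrocytic cycle. Activity is scored as loss of luminescent signal.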
Pf growth 96h: Primary qHTS for delayed death inhibitors of the malarial parasite plastid, 96 hour incubation; P. falciparum luciferase reporter growth, 96 h; Potency, µM (series often up to 28.7 µM), without a hit: at the top dose activity change, negative = inhibition, most hits filed as inhibitors; actives 6.9% (n = 320,000); AID 504834, 2011; note: % is set by controls: 0 for no effect and ±100 for the full control effect
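Erythrocytes infected with luciferase-expressing P. falciparum were dispensed at 2% hematocrit and 0.05% parasitemia (final), then incubated with compounds 96 hours at 37 C in 5% CO2. Luminescence after detection reagent addition reported growth.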
Sm TGR inh: qHTS Assay for the Inhibitors of Schistosoma Mansoni Peroxiredoxins; purified TGR, DTNB reduction, TNB absorbance 405 nm; Schistosoma mansoni thioredoxin glutathione reductase (TGR), Q962Y6; AID 485364, 2010; Potency, µM (series often up to 114 µM), for inactives: at the highest dose activity change, negative = inhibition, most hits filed as inhibitors; actives 3% (n = 360,000); note: % is set by controls: 0 for no effect and ±100 for the full control effect; nearly all actives have a fitted effect of over 60% in size
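Kinetic colorimetric format: TGR-catalysed, NADPH-driven DTNB reduction monitored via TNB absorbance. Enzyme dispensed at 20 nM; compound exposure 15 min at room temperature before reaction start.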
Numbers without * were called inactive; ? = inconclusive; · = not tested or not shown; [ ] = another dose, or the depositor's remark. Unless noted, calls come from the whole dose curve; as a rule, active = well fitted curve in the direction sought with a large enough effect; inconclusive = small, poorly fitted or top-dose-only effect, or another doubt; inactive = no such curve, though single readings can be large; an effect the other way counts as inactive or inconclusive. Potency is the fitted concentration of half-maximal effect.

SMILES	NS1 function inh	AMA1 RON2 block	Pf growth 48h	Pf growth 96h	Sm TGR inh
COc1cc(OC)c2cc(C(=O)N/N=C/c3ccccc3O)[nH]c2c1	1%	42%	·	4.7µM*	32%
COc1ccc(/C=N/NC(=O)c2cccnc2)cc1CN1CCc2ccccc2C1	-2%	-5%	10µM*	10µM*	6%
Cc1ccc(NC(=O)c2cccc(N3C(=O)C4C5C=CC(C5)C4C3=O)c2)cc1C (stereo not given)	-4%	10%	-21%	12µM*	-4%
N=c1n(CCN2CCCCC2)c2ccccc2n1CC(O)c1ccc(Cl)c(Cl)c1 (stereo not given)	12%	-6%	·	0.29µM*	-13%
CCOC(=O)C1CN(C(=O)OCC)CC1=NNC(N)=O (stereo not given)	·	121%	·	·	·
CN(C)c1ccc(NC(=O)CN2C(=O)CN=C(c3ccccc3)c3ccccc32)cc1	-15%	?	2%	·	-3%
CC(/C=N/NC(=O)Cn1cnc2c1c(=O)n(C)c(=O)n2C)=C\c1ccco1	2%	14%	4%	-1%	25µM*
Cc1cc(C)c(S(=O)(=O)N2CCN(C(=O)c3cc4ccccc4oc3=O)CC2)c(C)c1	·	-14%	?	?	-2%
COc1ccc([C@]23Cc4ccccc4C(O2)C2=C(O3)C(=O)c3ccccc3C2=O)cc1	23%	·	1.5µM*	45%[5.75 µM]	7.1µM*
COC(=O)C1=C(c2ccc(F)cc2OCc2ccccc2)C[C@@H]2CC[C@H]1N2C(=O)NCc1cccc(C(F)(F)F)c1	·	2%	4.7µM*	?	5%
O=C1CC(N2CC=C(c3ccc(F)cc3)CC2)C(=O)N1c1ccc(F)cc1 (stereo not given)	1%	21%	6%	1%	14µM*
O=c1[nH]c2ccc(NC(=S)Nc3ccccc3Cl)cc2[nH]1	-3%	1%	·	5%	50µM*
COc1cccc(C(=O)NC2CC(C)(C)Cc3c2cnn3-c2cccc(F)c2)c1OC (stereo not given)	-20%	-9%	-4%	?	-13%
Cc1ccc(C(=O)Nc2cccc(NC(=O)c3cccs3)c2)c(C)c1	-51%	-5%	?	12µM*	3%
Cc1ccc(S(=O)(=O)NC(=NC(Cc2ccccc2)C(=O)O)c2ccccc2)cc1 (stereo not given)	11%	-5%	10%	?	-4%
O=C(COc1ccc(S(=O)(=O)NC2CCCCC2)cc1)NCc1ccccn1	-6%	35%	1%	4.1µM*	5%
O=C(CCCCCNC(=O)c1ccccc1)N=Nc1c(O)[nH]c2c(Br)cc(Br)cc12	7%	·	12µM*	0%	-9%
CC1(C)Cc2c(cnn2-c2ccccc2)C(NC(=O)CCN2CCCCO2)C1 (stereo not given)	5%	-11%	-14%	?	6%
COc1ccc(NC(=O)C2CCCN(c3ncnc4onc(-c5ccc(F)cc5)c34)C2)cc1 (stereo not given)	4%	-11%	?	-15%	2%
O=C(NC1CC(=O)N(c2cccc(F)c2)C1)c1ccc(S(=O)(=O)N2CCCC2)cc1 (stereo not given)	·	·	·	·	-5%
Cc1cc(-c2ccccc2)cc(-c2ccccc2)[n+]1C	·	1%	10µM*	0.93µM*	-1%
CC(C)c1nc(CN2CCCCC2)cc(=O)[nH]1	2%	-6%	27%	-7%	-6%
Cn1c(=O)c2c(ncn2CC(=O)N/N=C/C=C/c2ccco2)n(C)c1=O	7%	-24%	31%	35%	11µM*
COc1ccc(/C=N/NC(=O)c2cc(-c3cccn3C)n[nH]2)cc1OC	24%	-3%	13µM*	1.9µM*	0%
CC1(c2nnnn2-c2ccc3c(c2)OCCO3)CCC(=O)N1Cc1cccc(C(F)(F)F)c1 (stereo not given)	·	-7%	·	·	·
SMILES	NS1 function inh	AMA1 RON2 block	Pf growth 48h	Pf growth 96h	Sm TGR inh
CCCC(C)C(=O)Nc1ccc(S(=O)(=O)N2CCCC2)cc1 (stereo not given)	29%	-7%	-14%	?	-2%
CCOC(=O)c1c(NC(=O)CSc2nnnn2-c2ccccc2)sc2c1CC(C)(C)NC2(C)C	19%	3%	6.6µM*	2.6µM*	1%
Cn1cc([N+](=O)[O-])c(C(=O)N/N=C/c2cc3c(cc2Br)OCO3)n1	2%	21%	9%	15%	17%
Cc1cc(S(=O)(=O)Nc2c(NC3CCCCC3)c3ccccc3oc2=O)ccc1F	9%	7%	12%	10µM*	10%
O=C(c1ccco1)N1CCN(Cc2cn[nH]c2-c2cccc3ccccc23)CC1	5%	4%	?	-15%	-13%
Cc1noc(C)c1COc1ccccc1C(=O)NC(C)CCc1ccccc1 (stereo not given)	·	-1%	·	·	·
CNc1oc(-c2ccc(F)cc2)nc1S(=O)(=O)c1ccccc1	-1%	-4%	?	37%	-1%
CCN(CC)CCCNc1nc(SC)nc2sc3c(c12)CCN(C)C3	1%	·	?	?	1%
Cc1cc(C)cc(C(=O)N2CCN(c3ccccn3)CC2)c1	-3%	6%	6%	12µM*	5%
COC(=O)c1ccc2c(=O)n(Cc3ccco3)c(SCC(=O)Nc3ccccc3Cl)nc2c1	10%	-14%	-4%	?	2%
COc1ccc2c(CC(=O)Nc3ccc(C)cc3)coc2c1	·	·	·	·	4%
CC(C)(O)C1Cc2cc(/C=C/C(=O)O)c(O)cc2O1 (stereo not given)	1%	-3%	2%	-4%	0.22µM*
CCOCCCNC(=O)C1CC(=O)N(C2CCCC2)C1 (stereo not given)	1%	15%	14%	12µM*	-11%
CC(C)c1ccc(NC(=O)C(NS(=O)(=O)c2ccc3c(c2)CCC(=O)N3)c2ccccc2)cc1 (stereo not given)	·	·	·	·	-2%
CCNc1nc(NCC)n2c(SCC(=O)Nc3ccc(C)c(C)c3)nnc2n1	·	-5%	9.3µM*	-33%	-1%
COC(=O)c1ccc2c(C)c(C(C)(C)O)[nH]c2c1	-22%	0%	19%	79%	-2%
